Laboratory results as given in PubChem BioAssay (Tox21).
Inconclusive results are not listed. Active and inactive are the calls of the source. Unless noted, calls follow the shape of the dose curve; as a rule, active = well fitted curve in the direction sought with a large enough effect in the repeat runs; inconclusive = weak or mixed curves; inactive = no such curve, though single readings can be large; an effect the other way counts as inactive or inconclusive.

Legend:
[1] = qHTS assay to identify small molecule agonists of the estrogen receptor alpha (ER-alpha) signaling pathway in the presence of an antagonist - cell viability counter screen (AID 1259386);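 also: series mostly up to about 92 µM; cells exposed to compounds for 22 h at 37 °C before the viability read; % is scaled to controls: 0 for no effect and ±100 for the full control effect; nearly all actives have a fitted effect of over 30% in size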
Outline: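 Using estrogen-depleted VM7Luc4E2 cells, the 15-concentration compound series was applied together with 10.0nM ICI-182,780 and incubated 22hr at 37C/5% CO2. Cell viability was then scored by CellTiter-Fluor.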

[2] = biological target: Progesterone receptor (Homo sapiens) (UniProt P06401); assay: qHTS assay to identify small molecule agonists of the progesterone receptor (PR) signaling pathway (AID 1346784; calls by dose curve; also: nearly all actives have a fitted effect of over 30% in size; also: potency is read from the fitted curve at half-maximal effect; as to activation: % is scaled to controls: 0 for no effect and ±100 for the full control effect)
Progesterone receptor (Homo sapiens), sequence (P06401 whole entry, looked up): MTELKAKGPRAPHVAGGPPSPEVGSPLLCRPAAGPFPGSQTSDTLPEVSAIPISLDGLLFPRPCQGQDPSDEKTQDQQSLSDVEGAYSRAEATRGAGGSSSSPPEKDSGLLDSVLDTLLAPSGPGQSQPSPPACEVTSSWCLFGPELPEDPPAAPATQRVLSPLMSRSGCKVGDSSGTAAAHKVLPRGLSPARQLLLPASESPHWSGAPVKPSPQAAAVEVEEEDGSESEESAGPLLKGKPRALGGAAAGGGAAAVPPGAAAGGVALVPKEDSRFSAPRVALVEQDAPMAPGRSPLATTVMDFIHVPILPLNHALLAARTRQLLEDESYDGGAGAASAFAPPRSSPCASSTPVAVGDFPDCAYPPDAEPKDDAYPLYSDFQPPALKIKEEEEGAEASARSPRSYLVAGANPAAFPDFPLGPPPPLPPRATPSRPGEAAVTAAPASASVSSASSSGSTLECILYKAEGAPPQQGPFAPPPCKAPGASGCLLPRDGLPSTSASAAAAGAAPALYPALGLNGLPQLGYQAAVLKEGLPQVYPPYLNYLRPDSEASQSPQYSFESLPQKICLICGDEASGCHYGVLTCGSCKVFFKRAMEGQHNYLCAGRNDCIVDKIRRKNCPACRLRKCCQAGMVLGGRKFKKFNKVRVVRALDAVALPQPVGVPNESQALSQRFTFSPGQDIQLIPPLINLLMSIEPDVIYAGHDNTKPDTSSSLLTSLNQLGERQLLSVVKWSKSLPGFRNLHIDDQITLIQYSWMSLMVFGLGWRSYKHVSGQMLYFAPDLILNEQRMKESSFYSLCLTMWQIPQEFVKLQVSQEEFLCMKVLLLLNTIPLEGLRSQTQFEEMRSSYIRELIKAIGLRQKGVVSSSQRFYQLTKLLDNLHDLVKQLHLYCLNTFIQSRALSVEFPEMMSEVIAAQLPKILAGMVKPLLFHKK
Outline: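 Compounds were tested for PR agonism in HEK 293T cells bearing a beta-lactamase gene under UAS control. Treatment lasted 16 hr at 37C; signal came from fluorescence of a FRET substrate.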

[3] = biological target: Progesterone receptor (Homo sapiens) (UniProt P06401); assay: qHTS assay to identify small molecule antagonists of the progesterone receptor (PR) signaling pathway (AID 1346795; active = well fitted inhibition curve with a large enough effect in the signal ratio in the repeat runs, not every such curve was filed as active; the % refers to the signal ratio; also: % is scaled to controls: 0 for no effect and ±100 for the full control effect)
Outline: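 In HEK293T cells bearing the PR-UAS-bla reporter, compound effects on promegestone-driven (1 nM) beta-lactamase expression are assessed after 16 hr using a fluorescent FRET substrate incubated 2 hr at room temperature.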

[4] = qHTS assay to identify small molecule antagonists of the progesterone receptor (PR) signaling pathway - cell viability counter screen (AID 1346798); also: nearly all actives have a fitted effect of over 50% in size; also: potency is read from the fitted curve at half-maximal effect
Outline: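 Following a 4 hr attachment, PR-UAS-bla HEK293T cells in charcoal-stripped FBS medium were exposed to compounds with R5020 for 16 hr; CellTiter-Glo was added and luminescence read after 30 min at room temperature.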

[5] = qHTS assay to identify small molecule agonists of the progesterone receptor (PR) signaling pathway - cell viability counter screen (AID 1346799; calls by dose curve; also: % is scaled to controls: 0 for no effect and ±100 for the full control effect; nearly all actives have a fitted effect of over 45% in size)
Outline: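 Here, 3,000 PR-UAS-bla HEK293T cells per well were treated with compounds for 16 hr after a 6 hr preincubation at 37C and 5% CO2; cell viability is the CellTiter-Glo luminescence signal.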

[6] = qHTS assay to identify small molecule antagonists of the TGF-beta/Smad signaling pathway - cell viability counter screen (AID 1346824); also: % is scaled to controls: 0 for no effect and ±100 for the full control effect; nearly all actives have a fitted effect of over 50% in size
Outline: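 SBE-bla HEK 293T cells, incubated overnight, then compound plus 0.25 ng/mL TGF-beta1 (stock added) for 5 hr at 37 C. Viability was read in the same wells by CellTiter-Glo luminescence after 30 min at room temperature.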

[7] = qHTS assay to identify small molecule agonists of the TGF-beta/Smad signaling pathway - cell viability counter screen (AID 1346829); also: top concentration of the series differs between compounds; % is scaled to controls: 0 for no effect and ±100 for the full control effect; nearly all actives have a fitted effect of over 45% in size
Outline: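 Luminescence from CellTiter-Glo, read after a 30 min room-temperature incubation, gives cell viability of SBE-bla HEK 293T cells treated 5 hr with compounds at 37 C.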

[8] = qHTS assay to identify small molecule agonists of the TGF-beta/Smad signaling pathway (AID 1346859; active = well fitted activation curve with a large enough effect in the signal ratio in the repeat runs, not every such curve was filed as active; the % refers to the signal ratio; also: series mostly up to about 77 µM; % is scaled to controls: 0 for no effect and ±100 for the full control effect)
Outline: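 Each well held 4,000 SBE-bla HEK 293T cells incubated overnight before compound addition; 5 hr later the cleavable FRET substrate went on for 2 hr at room temperature, and fluorescence was read at two emissions.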

[9] = biological target: Thyrotropin-releasing hormone receptor (Homo sapiens) (UniProt P34981); assay: qHTS assay to identify small molecule antagonists of the thyrotropin-releasing hormone receptor (TRHR) signaling pathway (AID 1346877; active = well fitted inhibition curve with a large enough effect in the repeat runs, not every such curve was filed as active; also: series mostly up to about 51 µM; % is scaled to controls: 0 for no effect and ±100 for the full control effect)
Thyrotropin-releasing hormone receptor (Homo sapiens), sequence (P34981 whole entry, looked up): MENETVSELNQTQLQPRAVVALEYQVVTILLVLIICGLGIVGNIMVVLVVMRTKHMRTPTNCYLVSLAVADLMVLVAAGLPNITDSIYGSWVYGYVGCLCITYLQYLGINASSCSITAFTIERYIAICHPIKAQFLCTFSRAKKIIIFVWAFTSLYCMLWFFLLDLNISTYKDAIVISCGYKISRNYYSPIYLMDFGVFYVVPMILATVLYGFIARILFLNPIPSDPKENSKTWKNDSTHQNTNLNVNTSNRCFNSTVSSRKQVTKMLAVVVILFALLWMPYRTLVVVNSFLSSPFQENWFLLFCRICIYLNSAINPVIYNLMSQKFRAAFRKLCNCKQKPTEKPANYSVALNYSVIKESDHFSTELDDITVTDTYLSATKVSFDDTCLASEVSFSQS
Outline: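 Calcium signal in dye-loaded TRHR/HEK293 cells; compounds added 5 min before TRH (1 nM final); fluorescence monitored 3 min at 1 s steps.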

[10] = biological target: Thyrotropin-releasing hormone receptor (Homo sapiens) (UniProt P34981); assay: qHTS assay to identify small molecule agonists of the thyrotropin-releasing hormone receptor (TRHR) signaling pathway (AID 1346891; calls by dose curve; also: potency is read from the fitted curve at half-maximal effect)
Outline: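 Screening of agonists relied on calcium signalling in HEK293 cells expressing human TRHR: dye loading 2 h at 37 °C preceded compound addition and a 3-min fluorescence time course.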

[11] = Human pregnane X receptor (PXR) small molecule agonists, qHTS cell viability counter screen (AID 1346977); also: % is scaled to controls: 0 for no effect and ±100 for the full control effect; nearly all actives have a fitted effect of over 50% in size
Outline: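 Tox21 qHTS format; PXR-Luc HepG2, 2,000/well, charcoal-stripped FBS 5%. Cpd exposure 24hr. Read: CellTiter-Fluor fluorescence, multiplexed with luciferase.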

[12] = Caspase-3/7 induction in HepG2 cells by small molecules, qHTS assay (AID 1346978); also: % is scaled to controls: 0 for no effect and ±100 for the full control effect; nearly all actives have a fitted effect of over 15% in size
Outline: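 Wild-type HepG2 cells, 2,000/well, settled 5 hr at 37 C and 5% CO2, then compound-treated for 17 hr; caspase-3/7 activity read by luminescent Caspase-Glo 3/7 after 30 min at room temperature.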

[13] = Caspase-3/7 induction in CHO-K1 cells by small molecules, qHTS cell viability counter screen (AID 1346979); also: % is scaled to controls: 0 for no effect and ±100 for the full control effect; nearly all actives have a fitted effect of over 35% in size
Outline: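 CellTiter-Fluor viability check, qHTS format: wild-type CHO-K1, 16hr compound treatment, 1hr reagent incubation, fluorescence read.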

[14] = Caspase-3/7 induction in CHO-K1 cells by small molecules, qHTS assay (AID 1346980); also: % is scaled to controls: 0 for no effect and ±100 for the full control effect; nearly all actives have a fitted effect of over 15% in size
Outline: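 Wild-type CHO-K1 cells exposed to compounds for 17hr at 37 C, 5% CO2. Caspase-3/7 activity then measured by Caspase-Glo 3/7 luminescence after 30min at room temperature.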

[15] = Caspase-3/7 induction in HepG2 cells by small molecules, qHTS cell viability counter screen (AID 1346981); also: series mostly up to about 92 µM; % is scaled to controls: 0 for no effect and ±100 for the full control effect; nearly all actives have a fitted effect of over 30% in size
Outline: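 After a 5-hr attachment period at 37 C and 5% CO2, wild-type HepG2 cells received compounds in DMSO. Sixteen hours later CellTiter-Fluor was dispensed and the fluorescent signal quantified after a further hour.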

[16] = biological target: Nuclear receptor subfamily 1 group I member 2 (Homo sapiens) (UniProt O75469); assay: Human pregnane X receptor (PXR) small molecule agonists, qHTS assay (AID 1346982); also: nearly all actives have a fitted effect of over 35% in size; also: potency is read from the fitted curve at half-maximal effect
Nuclear receptor subfamily 1 group I member 2 (Homo sapiens), sequence (O75469 whole entry, looked up): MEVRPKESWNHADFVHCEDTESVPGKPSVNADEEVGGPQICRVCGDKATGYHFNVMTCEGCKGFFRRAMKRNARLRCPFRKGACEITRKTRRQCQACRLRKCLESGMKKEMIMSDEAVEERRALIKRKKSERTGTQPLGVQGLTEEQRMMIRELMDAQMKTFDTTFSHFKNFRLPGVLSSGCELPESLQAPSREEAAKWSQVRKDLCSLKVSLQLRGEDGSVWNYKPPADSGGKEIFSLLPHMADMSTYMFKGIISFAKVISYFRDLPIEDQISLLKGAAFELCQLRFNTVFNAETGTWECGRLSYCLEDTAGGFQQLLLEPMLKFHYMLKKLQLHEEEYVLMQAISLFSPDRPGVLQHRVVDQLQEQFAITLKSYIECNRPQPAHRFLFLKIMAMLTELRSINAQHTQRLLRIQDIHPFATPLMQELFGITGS
Outline: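 Tox21 qHTS; PXR-Luc HepG2; compounds pinned from DMSO; 24 hr, 37 C; ONE-Glo luciferase detection, 30 min room temperature.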

[17] = biological target: Thyrotropin receptor (Homo sapiens) (UniProt P16473); assay: qHTS assay to identify small molecule antagonists of the thyroid stimulating hormone receptor (TSHR) signaling pathway (AID 1259385; calls by dose curve; also: % is scaled to controls: 0 for no effect and ±100 for the full control effect; nearly all actives have a fitted effect of over 20% in size)
Thyrotropin receptor (Homo sapiens), sequence (P16473 whole entry, looked up): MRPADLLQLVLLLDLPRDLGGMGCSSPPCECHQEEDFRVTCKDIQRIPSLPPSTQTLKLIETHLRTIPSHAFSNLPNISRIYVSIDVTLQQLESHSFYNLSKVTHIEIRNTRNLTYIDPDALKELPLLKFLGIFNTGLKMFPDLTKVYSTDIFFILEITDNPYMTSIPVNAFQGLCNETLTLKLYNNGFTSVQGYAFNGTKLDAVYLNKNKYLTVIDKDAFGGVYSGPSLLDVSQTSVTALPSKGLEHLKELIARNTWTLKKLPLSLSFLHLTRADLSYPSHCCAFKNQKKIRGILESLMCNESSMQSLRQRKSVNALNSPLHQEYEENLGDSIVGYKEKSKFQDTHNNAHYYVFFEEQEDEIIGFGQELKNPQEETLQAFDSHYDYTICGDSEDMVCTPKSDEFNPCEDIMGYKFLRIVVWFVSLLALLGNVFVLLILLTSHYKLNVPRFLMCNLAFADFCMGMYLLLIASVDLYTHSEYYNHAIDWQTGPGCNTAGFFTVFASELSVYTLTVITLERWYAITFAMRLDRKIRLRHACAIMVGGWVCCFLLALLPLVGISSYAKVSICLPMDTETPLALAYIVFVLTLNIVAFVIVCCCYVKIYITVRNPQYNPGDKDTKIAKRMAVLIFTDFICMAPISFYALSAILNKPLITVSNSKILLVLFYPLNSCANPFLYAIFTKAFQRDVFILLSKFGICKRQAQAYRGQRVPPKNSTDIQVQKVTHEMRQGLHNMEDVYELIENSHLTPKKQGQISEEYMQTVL
Outline: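 TSHR-HEK293 cells (800/well) plated 18 h, then compounds with Ro20-1724 and TSH at 1.5 ng/mL final, 30 min at room temperature. cAMP quantified by HTRF (cAMP-d2/anti-cAMP-cryptate, 1 h); 15 concentrations in triplicate.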

[18] = biological target: Nuclear receptor subfamily 1 group I member 2 (Rattus norvegicus) (UniProt Q9R1A7); assay: Rat pregnane X receptor (rPXR) activation by small molecules, qHTS assay (AID 1346983); conditions: rPXR luciferase reporter cells, One-Glo luminescence, 24 h; max activation: hits give high values; also: potency is read from the fitted curve at half-maximal effect; nearly all actives have a fitted effect of over 20% in size
Nuclear receptor subfamily 1 group I member 2 (Rattus norvegicus), sequence (Q9R1A7 whole entry, looked up): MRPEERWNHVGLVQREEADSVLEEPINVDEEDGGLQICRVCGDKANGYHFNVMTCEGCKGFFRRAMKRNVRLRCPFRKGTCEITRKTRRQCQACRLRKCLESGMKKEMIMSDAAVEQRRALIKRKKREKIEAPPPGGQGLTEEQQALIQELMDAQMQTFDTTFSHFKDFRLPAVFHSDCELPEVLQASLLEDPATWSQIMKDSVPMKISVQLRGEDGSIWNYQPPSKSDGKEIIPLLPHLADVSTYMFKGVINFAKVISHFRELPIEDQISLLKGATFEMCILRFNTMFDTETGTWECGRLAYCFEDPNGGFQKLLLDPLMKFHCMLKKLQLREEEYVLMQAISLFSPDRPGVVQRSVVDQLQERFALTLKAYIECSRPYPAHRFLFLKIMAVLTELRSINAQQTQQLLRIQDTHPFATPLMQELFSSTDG
Outline: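 Cell-based rPXR activation assay: rPXR cells, 2,000 per well, rested 5hr at 37 C, then exposed to compounds in DMSO for 24 hr at 37 C. Luciferase activity read by One-Glo luminescence after 30 min at room temperature.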

CCCCCCCCOC(=O)CCCCCCCCC(=O)OCCCCCCCC
inactive: Potency [1] | Potency [2] | Potency [3] | Potency [4] | Potency [5] | outcome [6] | outcome [7] | outcome [8] | outcome [9] | Potency [10] | Potency [11] | Potency [12] | Potency [13] | outcome [14] | Potency [15] | Potency [16]

C1CSCCS1
inactive: Potency [17] | Potency [1] | Potency [4] | Potency [5] | outcome [6] | outcome [7] | outcome [8] | Potency [12] | Potency [13] | outcome [14]
active: Potency [16] 27.1 µM

COc1ccc2nc(NC(=O)Nc3ccccc3)sc2c1
inactive: Potency [17] | Potency [1] | Potency [4] | Potency [5] | outcome [6] | outcome [7] | outcome [8] | outcome [9] | Potency [10] | Potency [11] | Potency [12] | outcome [14]
active: Potency [16] 1.88 µM | Potency [18] 0.199 µM

C[C@]12C(=O)OC(=O)[C@H]1[C@H]1C=C[C@@H]2C1
inactive: Potency [1] | Potency [2] | Potency [3] | Potency [4] | Potency [5] | outcome [6] | outcome [7] | outcome [8] | outcome [9] | Potency [10] | Potency [11] | Potency [12] | Potency [13] | outcome [14] | Potency [15] | Potency [16]

Cc1c[nH]c(=S)[nH]c1=O
inactive: Potency [1] | Potency [2] | Potency [3] | Potency [4] | Potency [5] | outcome [6] | outcome [7] | outcome [8] | Potency [11] | Potency [12] | Potency [13] | outcome [14] | Potency [15] | Potency [16]

O=C(CC(=O)C(F)(F)F)c1ccccc1
inactive: Potency [1] | Potency [3] | Potency [4] | Potency [5] | outcome [6] | outcome [7] | outcome [8] | Potency [11] | Potency [12] | outcome [14] | Potency [15]
active: Potency [2] 8.76 µM | Potency [10] 39.5 µM | Potency [16] 55.3 µM

CN(C)C(=O)NC1(c2ccccc2)CCN(CCC[C@]2(c3ccc(Cl)c(Cl)c3)CCCN(C(=O)c3ccccc3)C2)CC1
inactive: activity change, negative = inhibition [17] -0.429% [at 19 µM] | activation [2] -5.56% [at 19 µM] | activity change, negative = inhibition [3] -8.48% [at 18.9 µM] | activity change, negative = cytotoxicity [5] 3.74% [at 19 µM] | viability change, negative = cytotoxic [6] 0% [at 15.8 µM] | activity change, negative = cytotoxicity [7] 2.25% [at 15.8 µM] | caspase-3/7 activation [14] -0.059% [at 19 µM] | activation [16] -0.297% [at 19 µM]

O=Cc1ccc(O)c(O)c1O
inactive: Potency [17] | Potency [2] | Potency [4] | Potency [5] | outcome [6] | outcome [7] | outcome [8] | outcome [9] | Potency [10] | outcome [14] | Potency [16]

CCCCNC(=S)NCCCC
active: Potency [4] 9.69 µM | Potency [16] 34.4 µM
inactive: Potency [17] | Potency [1] | Potency [5] | outcome [6] | outcome [7] | outcome [8] | outcome [9] | Potency [10] | Potency [15]
